# According to the supplement of paper PMC12282887:
# ± gives the standard deviation of the averaged measurements.
# Columns and labels:
# Assay in all cases: promoter activity interaction Z-score (Lux/OD deviation from empty-vector control); higher = stronger promoter induction by the compound
# [1] = system: E. coli BW25113 acrABp lux reporter
# Procedure, shortened: (§1)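 E. coli BW25113 (wild type or marA, soxS or rob deletion) carrying low-copy luxCDABE promoter reporters grew in 40 µl LB Lennox in 384-well plates at 37°C. Each compound was tested at four 1:2 dilutions in biological duplicates. OD600 and luminescence were read every 30 min for 12 h. Areas were taken over 0–8 h (wild type) or 1–9 h (mutants), and wells below 10% of median growth area were removed. The score is the Z-transformed residual of growth-normalised luminescence fitted against the empty-vector control.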
# [2] = system: E. coli BW25113 micFp lux reporter
# Procedure, shortened: as §1
# [3] = system: E. coli BW25113 ompFp lux reporter
# Procedure, shortened: as §1
# [4] = system: E. coli BW25113 robp lux reporter
# Procedure, shortened: as §1
# [5] = system: E. coli BW25113 soxSp lux reporter
# Procedure, shortened: as §1
# [6] = system: E. coli BW25113 tolCp lux reporter
# Procedure, shortened: as §1
# [7] = 19.7 µg/ml, genetic background: wild type
# [8] = 19.7 µg/ml, genetic background: ΔmarA
# [9] = 19.7 µg/ml, genetic background: Δrob
# [10] = 19.7 µg/ml, genetic background: ΔsoxS
# [11] = 39.3 µg/ml, genetic background: wild type
# [12] = 39.3 µg/ml, genetic background: ΔmarA
# [13] = 39.3 µg/ml, genetic background: Δrob
# [14] = 39.3 µg/ml, genetic background: ΔsoxS
# [15] = 78.6 µg/ml, genetic background: wild type
# [16] = 78.6 µg/ml, genetic background: ΔmarA
# [17] = 78.6 µg/ml, genetic background: Δrob
# [18] = 78.6 µg/ml, genetic background: ΔsoxS
# [19] = 157.2 µg/ml, genetic background: wild type
# [20] = 157.2 µg/ml, genetic background: ΔmarA
# [21] = 157.2 µg/ml, genetic background: Δrob
# [22] = 157.2 µg/ml, genetic background: ΔsoxS
structure (smiles),measurement,setting,value
CC(=O)[C@H]1CC[C@H]2[C@@H]3CCC4=CC(=O)CC[C@]4(C)[C@H]3CC[C@]12C [Progesterone],promoter activity interaction Z-score,[1]; [7],-0.247 ± 0.13
same,promoter activity interaction Z-score,[1]; [8],-0.405 ± 0.19
same,promoter activity interaction Z-score,[1]; [9],-0.0328 ± 0.098
same,promoter activity interaction Z-score,[1]; [10],-0.282 ± 0.25
same,promoter activity interaction Z-score,[1]; [11],-0.262 ± 0.14
same,promoter activity interaction Z-score,[1]; [12],-0.838 ± 0.1
same,promoter activity interaction Z-score,[1]; [13],-0.217 ± 0.17
same,promoter activity interaction Z-score,[1]; [14],-0.38 ± 0.34
same,promoter activity interaction Z-score,[1]; [15],0.00448 ± 0.24
same,promoter activity interaction Z-score,[1]; [16],-0.886 ± 0.13
same,promoter activity interaction Z-score,[1]; [17],-0.151 ± 0.044
same,promoter activity interaction Z-score,[1]; [18],-0.0393 ± 0.056
same,promoter activity interaction Z-score,[1]; [19],-0.214 ± 0.34
same,promoter activity interaction Z-score,[1]; [20],0.269 ± 0.11
same,promoter activity interaction Z-score,[1]; [21],0.191 ± 0.14
same,promoter activity interaction Z-score,[1]; [22],-0.315 ± 1
same,promoter activity interaction Z-score,[2]; [7],-0.103 ± 0.25
same,promoter activity interaction Z-score,[2]; [8],0.119 ± 0.028
same,promoter activity interaction Z-score,[2]; [9],0.0776 ± 0.12
same,promoter activity interaction Z-score,[2]; [10],0.434 ± 0.5
same,promoter activity interaction Z-score,[2]; [11],-0.0976 ± 0.35
same,promoter activity interaction Z-score,[2]; [12],0.123 ± 0.056
same,promoter activity interaction Z-score,[2]; [13],0.0868 ± 0.01
same,promoter activity interaction Z-score,[2]; [14],0.176 ± 0.29
same,promoter activity interaction Z-score,[2]; [15],-0.119 ± 0.33
same,promoter activity interaction Z-score,[2]; [16],0.21 ± 0.0092
same,promoter activity interaction Z-score,[2]; [17],-0.0152 ± 0.13
same,promoter activity interaction Z-score,[2]; [18],0.432 ± 0.42
same,promoter activity interaction Z-score,[2]; [19],-0.0937 ± 0.11
same,promoter activity interaction Z-score,[2]; [20],0.211 ± 0.14
same,promoter activity interaction Z-score,[2]; [21],-0.0152 ± 0.04
same,promoter activity interaction Z-score,[2]; [22],0.0431 ± 0.32
same,promoter activity interaction Z-score,[3]; [7],-0.534 ± 0.033
same,promoter activity interaction Z-score,[3]; [8],-0.169 ± 0.36
same,promoter activity interaction Z-score,[3]; [9],-0.0375 ± 0.16
same,promoter activity interaction Z-score,[3]; [10],-0.19 ± 0.42
same,promoter activity interaction Z-score,[3]; [11],-0.381 ± 0.1
same,promoter activity interaction Z-score,[3]; [12],-0.611 ± 0.036
same,promoter activity interaction Z-score,[3]; [13],0.0341 ± 0.39
same,promoter activity interaction Z-score,[3]; [14],-0.905 ± 0.22
same,promoter activity interaction Z-score,[3]; [15],-0.604 ± 0.2
same,promoter activity interaction Z-score,[3]; [16],-0.705 ± 0.19
same,promoter activity interaction Z-score,[3]; [17],-0.397 ± 0.063
same,promoter activity interaction Z-score,[3]; [18],-0.681 ± 0.46
same,promoter activity interaction Z-score,[3]; [19],-0.672 ± 0.32
same,promoter activity interaction Z-score,[3]; [20],-0.651 ± 0.19
same,promoter activity interaction Z-score,[3]; [21],-1.43 ± 0.17
same,promoter activity interaction Z-score,[3]; [22],-1.51 ± 0.4
same,promoter activity interaction Z-score,[4]; [7],0.215 ± 0.46
same,promoter activity interaction Z-score,[4]; [8],-0.134 ± 0.11
same,promoter activity interaction Z-score,[4]; [9],0.137 ± 0.78
same,promoter activity interaction Z-score,[4]; [10],0.0784 ± 0.35
same,promoter activity interaction Z-score,[4]; [11],-0.384 ± 0.091
same,promoter activity interaction Z-score,[4]; [12],-0.498 ± 0.18
same,promoter activity interaction Z-score,[4]; [13],-0.00268 ± 0.38
same,promoter activity interaction Z-score,[4]; [14],-0.408 ± 1.2
same,promoter activity interaction Z-score,[4]; [15],0.0849 ± 0.14
same,promoter activity interaction Z-score,[4]; [16],-0.366 ± 0.29
same,promoter activity interaction Z-score,[4]; [17],-0.234 ± 0.65
same,promoter activity interaction Z-score,[4]; [18],-0.171 ± 0.34
same,promoter activity interaction Z-score,[4]; [19],-0.26 ± 0.16
same,promoter activity interaction Z-score,[4]; [20],-0.185 ± 0.13
same,promoter activity interaction Z-score,[4]; [21],-0.798 ± 0.68
same,promoter activity interaction Z-score,[4]; [22],-1.05 ± 0.11
same,promoter activity interaction Z-score,[5]; [7],-0.199 ± 0.29
same,promoter activity interaction Z-score,[5]; [8],-0.22 ± 0.01
same,promoter activity interaction Z-score,[5]; [9],0.0249 ± 0.041
same,promoter activity interaction Z-score,[5]; [10],-0.00845 ± 0.063
same,promoter activity interaction Z-score,[5]; [11],-0.25 ± 0.099
same,promoter activity interaction Z-score,[5]; [12],-0.192 ± 0.018
same,promoter activity interaction Z-score,[5]; [13],-0.155 ± 0.04
same,promoter activity interaction Z-score,[5]; [14],-0.315 ± 0.23
same,promoter activity interaction Z-score,[5]; [15],-0.226 ± 0.1
same,promoter activity interaction Z-score,[5]; [16],-0.147 ± 0.072
same,promoter activity interaction Z-score,[5]; [17],-0.0586 ± 0.098
same,promoter activity interaction Z-score,[5]; [18],-0.236 ± 0.25
same,promoter activity interaction Z-score,[5]; [19],-0.226 ± 0.079
same,promoter activity interaction Z-score,[5]; [20],-0.186 ± 0.028
same,promoter activity interaction Z-score,[5]; [21],-0.48 ± 0.037
same,promoter activity interaction Z-score,[5]; [22],-0.776 ± 0.47
same,promoter activity interaction Z-score,[6]; [7],-0.462 ± 1.4
same,promoter activity interaction Z-score,[6]; [8],0.741 ± 0.62
same,promoter activity interaction Z-score,[6]; [9],-0.127 ± 0.85
same,promoter activity interaction Z-score,[6]; [10],-0.377 ± 0.42
same,promoter activity interaction Z-score,[6]; [11],0.606 ± 1
same,promoter activity interaction Z-score,[6]; [12],0.0914 ± 0.43
same,promoter activity interaction Z-score,[6]; [13],0.494 ± 1
same,promoter activity interaction Z-score,[6]; [14],-1.65 ± 1.1
same,promoter activity interaction Z-score,[6]; [15],-0.308 ± 0.37
same,promoter activity interaction Z-score,[6]; [16],0.451 ± 1.3
same,promoter activity interaction Z-score,[6]; [17],0.161 ± 0.71
same,promoter activity interaction Z-score,[6]; [18],0.0688 ± 1.3
same,promoter activity interaction Z-score,[6]; [19],-0.227 ± 0.23
same,promoter activity interaction Z-score,[6]; [20],0.167 ± 0.12
same,promoter activity interaction Z-score,[6]; [21],-0.116 ± 0.74
same,promoter activity interaction Z-score,[6]; [22],0.764 ± 1
